The values below come from PubChem BioAssay (NCATS).

Several values for one entry are separate records, joined by “and”; a condition that tells them apart may be missing. Equal values may be shown once. Inconclusive results are not listed. Activity calls are given as the source filed them. The call rests on the fitted dose curve; tested in HEK293 reporter line.

The nature of experiment [1]: qHTS for Inhibitors of the Functional Ribonucleoprotein Complex (vRNP) of Lassa (LASV) Arenavirus: LASV Primary Screen - GLuc reporter signal (AID 1347082). Further: nearly all actives have a fitted effect of over 60% in size. As to conditions: LASV minigenome vRNP, Gaussia luciferase reporter; series mostly up to 57.5 µM. On the technique in general: qHTS replaces the single test concentration by a dilution series.
A short description of experiment [2]: qHTS for Inhibitors of the Functional Ribonucleoprotein Complex (vRNP) of Lassa (LASV) Arenavirus: Viability assay - alamar blue signal for LASV Primary Screen (AID 1347083). Further: nearly all actives have a fitted effect of over 80% in size. Particulars: cell viability, alamar blue fluorescence (LASV minigenome counter-screen); series mostly up to 57.5 µM.
Experiment [3] can be described thus: qHTS for Inhibitors of the Functional Ribonucleoprotein Complex (vRNP) of Lymphocytic Choriomeningitis Arenaviruses (LCMV): Viability assay - alamar blue signal for LCMV Primary Screen (AID 1347085). Further: nearly all actives have a fitted effect of over 80% in size. Particulars: alamar blue viability counter-screen, LCMV vRNP screen cells; series mostly up to 57.5 µM.
Potency means the concentration at half of the fitted maximal effect.

Consider `CN1CCCN=C1/C=C/c1cccs1`, for which the Potency entry in experiment [1], in experiment [2] and in experiment [3] was “inactive” each time.

For the compound `c1ccc([C@H]2CN3CCSC3=N2)cc1`, the Potency entry in experiment [1], in experiment [2] and in experiment [3] was “inactive” in each case.

Turning to `CC(=O)Nc1cccc(O)c1`, the Potency result in experiment [1], in experiment [2] and in experiment [3] was “inactive” throughout.

In the case of `CCc1oc2ccccc2c1C(=O)c1cc(Br)c(O)c(Br)c1`, the Potency result in experiment [1], in experiment [2] and in experiment [3] was “inactive” each time.

Turning to `Cc1ccc(Cl)c(OCC(O)CNC(C)(C)C)c1` (stereo not given), the Potency entry in experiment [1], in experiment [2] and in experiment [3] was “inactive” each time.

With `CC(C)(C)C(=O)NCCCC(=O)O`, the Potency result in experiment [1], in experiment [2] and in experiment [3] was “inactive” throughout.

As to `CCOC(=O)C1=C(C)NC(C)=C(C(=O)OCC)C1c1ccccc1/C=C/C(=O)OC(C)(C)C`, the Potency result in experiment [1], in experiment [2] and in experiment [3] was “inactive” each time.

Regarding `COc1cc([C@H]2Oc3cc([C@H]4Oc5cc(O)cc(O)c5C(=O)[C@@H]4O)ccc3O[C@@H]2CO)ccc1O`, the Potency entry in experiment [1], in experiment [2] and in experiment [3] was “inactive” in each case.

`CS(=O)(=O)c1ccc(-c2cn3ccccc3n2)cc1`: the Potency entry in experiment [1], in experiment [2] and in experiment [3] was “inactive” throughout.

Regarding `NC1(c2ccc(-c3nc4ccn5c(=O)[nH]nc5c4cc3-c3ccccc3)cc2)CCC1`, the Potency is 19.3 µM (active) in experiment [1]; 2.73 µM (active) and 5.62 µM (active) in experiment [2]; 3.85 µM (active) in experiment [3].

For `C[C@H]1[C@H]2CC[C@H]3[C@@H]4CC=C5C[C@@H](N(C)C)CC[C@]5(C)[C@H]4CC[C@]23CN1C`, the Potency result in experiment [1], in experiment [2] and in experiment [3] was “inactive” throughout.

With `CCOC(=O)c1ccc(OC(=O)CCCCCN=C(N)N)cc1`, the Potency result in experiment [1], in experiment [2] and in experiment [3] was “inactive” in each case.

Take `NS(=O)(=O)c1cc2c(cc1Cl)NC(CSCc1ccccc1)=NS2(=O)=O`: the Potency result in experiment [1], in experiment [2] and in experiment [3] was “inactive” in each case.

As for `N[C@H](C(=O)O)c1ccc(O)cc1`, the Potency result in experiment [1], in experiment [2] and in experiment [3] was “inactive” throughout.

As for `Cc1oc(-c2ccccc2)nc1CCC(=O)c1ccc(CC2SC(=O)NC2=O)cc1` (stereo not given), the Potency entry in experiment [1], in experiment [2] and in experiment [3] was “inactive” each time.

For the compound `Cc1ccc(S(=O)(=O)NC(=O)NC2CCCC2)cc1`, the Potency result in experiment [1], in experiment [2] and in experiment [3] was “inactive” throughout.

With `CCOc1ccccc1C(N)=O`, the Potency result in experiment [1], in experiment [2] and in experiment [3] was “inactive” in each case.

`C=CCSCC1Nc2cc(Cl)c(S(N)(=O)=O)cc2S(=O)(=O)N1` (stereo not given): the Potency result in experiment [1], in experiment [2] and in experiment [3] was “inactive” each time.

Regarding `C1CCC(C(CC2CCCCN2)C2CCCCC2)CC1` (stereo not given), the Potency entry in experiment [1], in experiment [2] and in experiment [3] was “inactive” each time.

For the compound `CCCCC/C=C\C/C=C\CCCCCCCC(=O)NC(C)c1ccccc1` (stereo not given), the Potency entry in experiment [1], in experiment [2] and in experiment [3] was “inactive” in each case.

Turning to `CCCCCCCCCCCCOS(=O)(=O)O`, the Potency entry in experiment [1], in experiment [2] and in experiment [3] was “inactive” each time.

On to `C(=C\c1ccccc1)/CN1CCN(C(c2ccccc2)c2ccccc2)CC1`, for which the Potency result in experiment [1], in experiment [2] and in experiment [3] was “inactive” each time.

`CC(=O)c1ccc2c(c1)N(CCCN(C)C)c1ccccc1S2`: the Potency result in experiment [1], in experiment [2] and in experiment [3] was “inactive” each time.

`CC(=O)OCC(=O)[C@@]12N=C(C)O[C@@H]1C[C@H]1[C@@H]3CCC4=CC(=O)C=C[C@]4(C)[C@H]3[C@@H](O)C[C@@]12C`: the Potency result in experiment [1], in experiment [2] and in experiment [3] was “inactive” each time.

On to `CCC(C(=O)OCCN1CCOC(c2ccccc2)C1C)c1ccccc1` (stereo not given), for which the Potency entry in experiment [1], in experiment [2] and in experiment [3] was “inactive” each time.

As for `NCCNC(=O)c1ccc(Cl)cn1`, the Potency entry in experiment [1], in experiment [2] and in experiment [3] was “inactive” throughout.

With `C[C@@H]1CN(CCCn2c3ccccc3c3ccccc32)C[C@H](C)N1`, the Potency result in experiment [1] and in experiment [3] was “inactive” each time.

Take `Clc1ccc(Nc2nnc(Cc3ccncc3)c3ccccc23)cc1`: the Potency result in experiment [1] and in experiment [3] was “inactive” in each case.

Regarding `CCCCOc1ccc(CC(=O)NO)cc1`, the Potency result in experiment [1] and in experiment [3] was “inactive” in each case.

On to `CN1CCC(=C2c3ccccc3CC(=O)c3sccc32)CC1`, for which the Potency result in experiment [1] and in experiment [3] was “inactive” in each case.

With `O=c1[nH]c(=O)n([C@H]2C[C@H](O)[C@@H](CO)O2)cc1C(F)(F)F`, in experiment [1], the Potency entry was “inactive”. For the same compound, the Potency in experiment [3] is 15.8 µM (active).

For `CCO[C@@H]1O[C@H](C(COCc2ccccc2)OCc2ccccc2)[C@H](OCc2ccccc2)[C@H]1O` (stereo not given in full), the Potency entry in experiment [1] and in experiment [3] was “inactive” each time.

On to `Cc1nc2ccccc2n1Cc1ccc(Cl)cc1`, for which, in experiment [3], the Potency entry is “inactive”.

For the compound `CCCCCN=C(N)N/N=C/c1c[nH]c2ccc(OC)cc12`, in experiment [2], the Potency result is “inactive”.

Turning to `O=Cc1ccc(O)c(O)c1O`, the Potency entry in experiment [1] and in experiment [3] was “inactive” throughout.

`O=S(=O)(O)NC1CCCCC1`: the Potency entry in experiment [1] and in experiment [3] was “inactive” each time.

As for `CC(C)n1nc(-c2cc3cc(O)ccc3[nH]2)c2c(N)ncnc21`, the Potency in experiment [2] was 1.78 µM (active).

Turning to `CC(NCCC(c1ccccc1)c1ccccc1)c1ccccc1` (stereo not given), the Potency result in experiment [1] and in experiment [3] was “inactive” each time.

For the compound `COc1cc(N)c(Cl)cc1C(=O)NC1CCN(Cc2ccccc2)CC1`, the Potency result in experiment [1] and in experiment [3] was “inactive” each time.

`O=C(NOCC1CC1)c1ccc(F)c(F)c1Nc1ccc(I)cc1Cl`: the Potency entry in experiment [1] and in experiment [3] was “inactive” in each case.

For `CN1CCC(Nc2ncc3ncnc(Nc4ccc(F)c(Cl)c4)c3n2)CC1`, the Potency result in experiment [1] and in experiment [3] was “inactive” throughout.

On to `CCCCCCCCCCCCCCCC[N+](C)(C)Cc1ccccc1`, for which the Potency result in experiment [1] and in experiment [3] was “inactive” each time.

As to `Nc1c2ccccc2nc2ccccc12`, the Potency in experiment [3] was 14.1 µM (active).

For the compound `CC[N+](CC)(CC)CCOc1ccc(/C=C/c2ccccc2)cc1`, the Potency result in experiment [3] is “inactive”.

Consider `Clc1ccccc1C(c1ccccc1)(c1ccccc1)n1ccnc1`, for which the Potency entry in experiment [2] and in experiment [3] was “inactive” throughout.

As for `CCOC(=O)[C@H](CCc1ccccc1)N[C@@H](C)C(=O)N(CC(=O)O)C1Cc2ccccc2C1`, the Potency result in experiment [1] and in experiment [3] was “inactive” each time.

`CCOC(=O)Nc1ccc(NCc2ccc(F)cc2)nc1N`: the Potency result in experiment [1] and in experiment [3] was “inactive” each time.

Take `O[C@@H](COc1cccc2ncccc12)CN1CCN(C2c3ccccc3[C@@H]3[C@H](c4ccccc42)C3(F)F)CC1` (stereo not given in full): the Potency in experiment [2] is 12.2 µM (active).

Regarding `COC[C@@H](c1ccc(C(F)(F)F)cc1)N1CCN(C2(C)CCN(C(=O)c3c(C)ncnc3C)CC2)C[C@H]1C`, in experiment [1], the Potency result was “inactive”. Further, the Potency in experiment [3] was 38.5 µM (active).

Regarding `COc1cccc2c1C(=O)c1c(O)c3c(c(O)c1C2=O)C[C@@](O)(C(C)=O)C[C@@H]3O[C@H]1C[C@H](N)[C@H](O)[C@H](C)O1`, the Potency was 0.891 µM (active) in experiment [2] and 0.355 µM (active) in experiment [3].

On to `CN(C)CCN(Cc1ccc(Cl)cc1)c1ccccn1`, for which the Potency entry in experiment [1] and in experiment [3] was “inactive” throughout.

Consider `CN(C)CC/C=C1\c2ccccc2Sc2ccc(Cl)cc21`, for which the Potency result in experiment [1] and in experiment [3] was “inactive” each time.

As to `CCN(CC)CCOc1ccc(C(O)(Cc2ccc(Cl)cc2)c2ccc(C)cc2)cc1` (stereo not given), the Potency result in experiment [1] and in experiment [3] was “inactive” throughout.

Turning to `CCCCCCCCCCCCCCCC[n+]1ccccc1`, in experiment [2], the Potency is 15.8 µM (active).

Take `Oc1c(Cl)cc(Cl)c(Cl)c1Cc1c(O)c(Cl)cc(Cl)c1Cl`: the Potency entry in experiment [3] is “inactive”.

In the case of `CCCOc1ccc2nc(NC(=O)OC)[nH]c2c1`, the Potency result in experiment [1] was “inactive”. In experiment [3], the Potency was 0.0172 µM (active).

With `O=C(O)c1ccc(OCCCOc2ccc(C(=O)O)cc2)cc1`, in experiment [3], the Potency entry is “inactive”.

For the compound `O=C(Nc1ccc(Cl)cc1)Nc1ccc(Cl)c(C(F)(F)F)c1`, in experiment [3], the Potency was 14.1 µM (active).

Regarding `O=C(CCCN1CCN(c2ccc(F)cc2)CC1)NC1c2ccccc2CSc2ccccc21` (stereo not given), the Potency in experiment [1] is 24.3 µM (active). The Potency entry in experiment [3] was “inactive”.

As for `COc1ccc2cc3[n+](cc2c1OC)CCc1cc2c(cc1-3)OCO2`, the Potency in experiment [1] is 27.3 µM (active). Moreover, the Potency result in experiment [3] is “inactive”.

Turning to `CC(=O)SC[C@@H](Cc1ccccc1)C(=O)NCC(=O)OCc1ccccc1`, in experiment [3], the Potency entry was “inactive”.

Consider `CCOC(=O)N1CCC(n2c(=O)[nH]c3cc(Cl)ccc32)CC1`, for which the Potency entry in experiment [2] and in experiment [3] was “inactive” throughout.

For the compound `O=C1[C@H]2CCCC[C@H]2C(=O)N1CCCCN1CCN(c2nsc3ccccc23)CC1`, the Potency entry in experiment [2] and in experiment [3] was “inactive” each time.

Regarding `CC/C(=C(/CC)c1ccc(O)cc1)c1ccc(O)cc1`, the Potency result in experiment [1] and in experiment [3] was “inactive” each time.

For the compound `CO[C@@H]1[C@@H](OC)[C@H](C)[C@@](O)(CC(=O)O)O[C@H]1[C@H](C)[C@H]1O[C@@]2(CC[C@@](C)([C@H]3CC[C@@](C)([C@@H]4O[C@@H]([C@H]5O[C@](C)(O)[C@H](C)C[C@@H]5C)C[C@@H]4OC4C[C@H](OC)[C@@H](OC)[C@H](C)O4)O3)O2)C[C@H](O)[C@H]1C` (stereo not given in full), the Potency in experiment [3] is 2 µM (active).

As for `COC(=O)c1nc(Cl)c(Cl)nc1N`, in experiment [3], the Potency entry was “inactive”.
